MITF TRPM1 inh = inhibitors of MITF-dependent TRPM1 promoter reporter, primary screen, cell-based, SK-MEL-5, single point, luciferase; SK-MEL-5 TRPM1 promoter luciferase, 24 h; inhibition, % at 12.5 µM; hit rate 0.83% among 330,000; AID 488899, 2010;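 active = mean inhibition across replicates of 60% or more, whatever share of single replicates reaches that level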
KKLEB cytotox = cytotoxicity in KKLEB CF airway cells, primary screen, cytotoxicity control for CF NF-kB inhibitor project, cell-based, uHTS, fluorescence assay plates; activity change (cytotoxicity), % at 5 µM; hit rate 0.36% among 360,000; AID 602141, 2011; KKLEB CF airway cells viability, ATPlite luminescence, overnight; stronger effect = lower value; cells stimulated with P. aeruginosa culture filtrate;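 active = corrected activity change at or below -50% at 5 µM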
CF NFkB block = inhibitors of PAF-induced NF-kB signaling, primary screen, cell-based, GFP fluorescence, uHTS. hit rate 0.86% among 360,000. KKLEB NF-kB-GFP reporter, GFP fluorescence overnight. AID 588850, 2011. inhibition, % at 5 µM;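 active = at least 50% inhibition at 5 µM, scaled per plate between neutral and stimulator controls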;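 note: PAF is a Pseudomonas aeruginosa culture filtrate used as stimulus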
HIF-2a inh = HIF-2a reporter inhibitors, primary screen, luminescence, 786-0 RCC cells. inhibition, % at 18.8 µM. hit rate 0.72% among 360,000. AID 624352, 2012. 786-0 RCC cells HIF-2a reporter, luciferase luminescence, overnight;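 active = inhibition of the luminescence signal of 40% or more relative to plate controls, in a single-dose primary screen at 18.75 µM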
ABHD5-PLIN5 inh = ABHD5-PLIN5 interaction inhibitors, primary screen, cell lysate, split luciferase complementation, luminescence; inhibition, % at 4 µM; Split G. princeps luciferase complementation, 4 h; AID 602281, 2012; Perilipin-5 (Homo sapiens) + 1-acylglycerol-3-phosphate O-acyltransferase ABHD5 (Homo …; hit rate 0.78% among 360,000;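 active = inhibition above the mean inhibition across every tested compound plus 3 SD, cut at about 22% in these data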
Target sequence (Q00G26 whole entry, looked up): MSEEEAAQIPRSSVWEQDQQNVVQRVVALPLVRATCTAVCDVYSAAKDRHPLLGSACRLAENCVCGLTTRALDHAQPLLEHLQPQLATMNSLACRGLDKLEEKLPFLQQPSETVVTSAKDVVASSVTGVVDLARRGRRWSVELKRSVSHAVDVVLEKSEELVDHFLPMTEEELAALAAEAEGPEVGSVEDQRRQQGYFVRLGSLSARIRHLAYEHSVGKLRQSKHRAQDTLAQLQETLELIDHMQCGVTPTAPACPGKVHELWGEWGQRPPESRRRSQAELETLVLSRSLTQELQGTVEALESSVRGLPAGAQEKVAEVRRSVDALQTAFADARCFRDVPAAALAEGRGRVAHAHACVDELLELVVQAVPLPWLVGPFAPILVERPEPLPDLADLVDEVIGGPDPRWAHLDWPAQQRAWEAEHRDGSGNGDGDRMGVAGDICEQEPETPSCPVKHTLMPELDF
Target sequence (Q8WTS1 whole entry, looked up): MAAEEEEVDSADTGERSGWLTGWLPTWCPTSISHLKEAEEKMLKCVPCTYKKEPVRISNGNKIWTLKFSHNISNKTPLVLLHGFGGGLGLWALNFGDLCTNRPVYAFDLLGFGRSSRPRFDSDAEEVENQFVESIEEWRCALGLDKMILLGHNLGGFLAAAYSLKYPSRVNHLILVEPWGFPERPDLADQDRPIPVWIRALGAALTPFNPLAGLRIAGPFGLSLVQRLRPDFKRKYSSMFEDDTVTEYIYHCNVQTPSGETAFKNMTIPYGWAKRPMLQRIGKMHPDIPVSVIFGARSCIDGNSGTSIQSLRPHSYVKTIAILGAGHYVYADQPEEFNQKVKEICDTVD
Peg3 prom inh = Peg3 promoter-driven luciferase inhibitors, primary screen, cell-based, HeLa, luciferase luminescence; inhibition, % at 20 µM; HeLa PEG-Prom luciferase reporter, overnight; hit rate 1.7% among 360,000; AID 588405, 2011;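 active = inhibition of at least 50% at 20 µM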
Mdm2 MdmX conf = retested Mdm2-MdmX interaction blockers, confirmation, cell-based, luminescence, single concentration, set 2; shares compounds with HIF-2a inh; SaOS-2 split-luciferase Mdm2/MdmX complementation; inhibition, % at 8 µM; hit rate 99% among 740; AID 504601, 2011;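 active = mean inhibition of the luminescence signal across two replicates at or above 26 percent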
HIF-2a inh conf = HIF-2a reporter inhibitor retest, confirmation, luminescence, 786-0 RCC cells; shares compounds with HIF-2a inh; AID 651580, 2012; HIF-2a luciferase reporter luminescence, overnight; inhibition, % at 18.8 µM; hit rate 56% among 1,800;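 active = mean inhibition across four replicates of at least 40 percent at the single tested concentration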
HIF-1a counter = HIF-1a luciferase reporter signal reduction – MiaPaCa-2 cells, single concentration, counter-screen for HIF-2a inhibitor project, confirmation | shares compounds with HIF-2a inh | MiaPaCa-2 HIF-1a luciferase reporter, desferoxamine, overnight | inhibition, % at 18.8 µM | hit rate 72% among 1,800 | AID 651589, 2012;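 active = mean inhibition of the reporter signal across four replicates at the single tested dose of 50% or more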
A number is an active result; 0 = inactive; - = no result given. Compounds with a hit are over-represented: about 3% of the library has one in this group of screens.

SMILES	MITF TRPM1 inh	KKLEB cytotox	CF NFkB block	HIF-2a inh	ABHD5-PLIN5 inh	Peg3 prom inh	HIF-2a inh conf	HIF-1a counter	others
Cc1[nH]nc2c1C(c1cc(Br)cs1)C(C#N)=C(N)O2 (stereo not given)	0	0	60	43	0	0	40	92
COc1cc(/C=C2/CCC/C(=C\c3cc(O)c(OC)c(Cl)c3)C2=O)cc(Cl)c1O	0	0	0	91	0	0	-	-	Mdm2 MdmX conf=103
CCn1c(SCC(=O)NC2CCCCC2)nnc1-c1ccco1	0	0	0	0	0	0	-	-
CN(C)CCCNC(=O)C[C@H]1C[C@H](C(=O)N2CCCCC2)[C@@]2(CCc3ccccc3)c3[nH]c4ccc(Cl)cc4c3CCN2C1=O	104.9	0	0	81.1	22.0	95.0	0	103.4	Mdm2 MdmX conf=103.2
COC(=O)c1sccc1NC(=O)c1c(Cl)cnn1C	0	0	0	0	0	0	-	-
Nc1ncnc2c1ncn2C1C=C(CO)C(O)C1O (stereo not given)	0	0	0	43	0	0	0	81
CCn1cc(/C=C/c2cc[n+](C)cc2)c2ccccc21	0	0	0	0	0	0	-	-
CCOC(=O)COc1ccc(S(=O)(=O)N2CCN(c3ccccc3)CC2)cc1	0	0	0	67	0	0	0	0
COC(=O)c1cccc(-c2noc(-c3ccccc3F)n2)c1	0	0	0	52.4	0	0	65.5	0
CCn1c2ccccc2c2cc(NC(=O)CSc3nnc(-c4ccc(OC)cc4)n3N)ccc21	0	0	0	41	0	0	0	0
CCOC(=O)c1ccc2nc(NC(C)=O)sc2c1	0	0	0	0	0	0	-	-
CCc1nc2c(OCC3COc4ccccc4O3)cccn2c1N(C)C(=O)c1cccc(OC)c1 (stereo not given)	-	0	0	0	0	0	-	-
CC(C)COc1ccc(C(=S)N2CCCC2)cc1	0	0	0	57.4	0	0	57.5	0
Cc1cccc(-c2ccc3[nH]c4c(c3c2)CCN2C[C@@H]([C@H](C)OC(=O)Nc3ccccc3C)[C@@H](N(C)C(=O)Nc3ccccc3C)C[C@@H]42)c1	-	0	0	56.2	0	0	0	83.2
CCN1CCN(c2ccc(S(=O)(=O)N3CCCCC3)cc2NC(=O)Cc2ccccc2F)CC1	0	0	0	0	0	0	-	-
Cc1nc2ccc(C(=O)OCC(=O)N(C)c3ccccc3)cc2nc1C	0	0	0	0	0	0	-	-
CCOC(=O)C(C)(C)N(Cc1cccc(C)c1)S(=O)(=O)c1ccc(Cl)c([N+](=O)[O-])c1	0	0	0	64	0	88	0	100
O=S(=O)(Nc1ccccc1)c1ccc(-c2cnc(C3CC3)o2)cc1	0	0	0	0	0	0	-	-
CCc1ccc(N2C=C(C(=O)OC)C(c3ccc(OC)cc3)C(C#N)=C2N)cc1 (stereo not given)	-	-	-	53.1	0	-	73.9	98.8
CC1(C(=O)NS(=O)(=O)C2CC2)CCN(C(=O)c2ccc(F)cc2Cl)C1 (stereo not given)	-	0	0	0	0	0	-	-
O=C(Nc1ccc(Cl)cc1)c1nc[nH]c1C(=O)NCCN(CCNC(=O)c1[nH]cnc1C(=O)Nc1ccc(Cl)cc1)CCNC(=O)c1[nH]cnc1C(=O)Nc1ccc(Cl)cc1	0	-56	71	0	0	101	-	-	Mdm2 MdmX conf=100
CCOC(=O)CS(=O)(=O)c1nc(-c2ccc(F)cc2)cc(C(F)(F)F)n1	99.4	0	85.0	93.4	52.6	100.2	-	-	Mdm2 MdmX conf=99.5
CCc1cc2c(=O)n(CCCOC)c(SCC(=O)Nc3oc(C)c4c(C)n[nH]c(=O)c34)nc2s1	0	0	0	0	0	0	-	-
CCN1C(=O)[C@H]2[C@@H](c3ccc(-c4ccc(Cl)c(Cl)c4)c(OC)c3)N[C@@](Cc3ccccc3)(C(=O)OC)[C@H]2C1=O	0	0	0	0	0	0	-	-
COC(=O)COc1ccc(S(=O)(=O)N2CCN(c3ccccc3F)CC2)cc1C	0	0	0	53	0	0	0	0
SMILES	MITF TRPM1 inh	KKLEB cytotox	CF NFkB block	HIF-2a inh	ABHD5-PLIN5 inh	Peg3 prom inh	HIF-2a inh conf	HIF-1a counter	others
COc1ccc(N(C(=O)C(C)C)S(=O)(=O)c2cccs2)cc1	0	0	0	0	0	0	-	-
Cc1cccc([C@@H]2[C@@H]3C(=O)N(Cc4ccccc4)C(=O)[C@@H]3[C@]3(Cc4ccccc4)C(=O)N(c4ccc(C(F)(F)F)cc4)C(=O)N23)c1	0	0	0	0	0	0	-	-	Mdm2 MdmX conf=103
CC(=O)Nc1ccc(NC2=CC(=O)c3ccccc3C2=O)cc1	0	0	0	0	0	0	-	-
O=C(NC1CCCCCC1)c1ccco1	0	0	0	0	0	0	-	-
O=C(Nc1ccc(F)cc1)Nc1cc(OCC(F)(F)F)cc(OCC(F)(F)F)c1	81	0	0	0	0	0	-	-	Mdm2 MdmX conf=93
COc1ccc(NC(=O)CCC(=O)c2cccs2)cc1S(=O)(=O)Nc1ccc(Cl)cc1	0	0	0	0	0	0	-	-
COc1ccc(NC(=O)CCS(=O)(=O)c2ccccc2Cl)cc1S(=O)(=O)Nc1ccc(Cl)cc1	0	0	0	44	0	0	0	68
COC(=O)[C@]12CCCCC=C1N(Cc1ccccc1)C(=O)[C@H](CC(=O)NCCC(C)C)C2	-	-	-	0	0	-	-	-
CN(C(=S)NC(=O)c1ccccc1)C1CCCCC1	0	0	0	50.2	0	0	0	0
C=CCn1c(C)cc(C(=O)Cn2ncc(Cl)c(Cl)c2=O)c1C	67	-54	88	94	0	101	0	105
COc1ccc2cc1Oc1ccc(cc1)CC1c3c(cc(OC)c4c3Oc3cc5c(cc3O4)CCNC5C2)CCN1C (stereo not given)	108.9	0	0	53.6	0	102.0	0	106.3
CC(OC(=O)c1ccccc1C(=O)N(C)c1ccccc1)C(=O)Nc1ccccc1[N+](=O)[O-] (stereo not given)	0	0	0	0	0	0	-	-
O=C(NC1=C(Nc2ccc(F)cc2)C(=O)c2ccccc2C1=O)c1ccc(Cl)cc1	0	0	0	0	0	0	-	-
CC(=O)Nc1ccc(Oc2ccccc2)cc1	0	0	0	0	0	0	-	-
C[C@H](NC(=O)C1CCN(S(=O)(=O)c2ccccc2)CC1)C(=O)NCc1ccccn1	0	0	0	0	0	0	-	-
CCOC(=O)C1CCN(C(=O)Nc2ccc3snnc3c2)CC1	0	0	0	52	0	0	50	0
Cc1ccnc(NC(=O)c2ccc(S(=O)(=O)c3ccccc3)cc2)c1	0	0	0	0	0	0	-	-
